Test [1] in a line: small molecules captured by biotinylated probe aFSTL3 – biochemical, small-molecule microarray, fluorescence 635/667, stem cell growth factor project, primary screen (AID 1064).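 Note: measures binding of the biotinylated anti-FSTL3 antibody to printed compounds.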 As to conditions: higher = more signal.
Test [2] in a line: binders from COS7 lysate, DM2A8 probe, primary screen, torsin A project, cell lysate, small-molecule microarray, fluorescence 635/667 (AID 1065). As to conditions: higher = more signal, COS7 lysate expressing mutant human TOR1A.
Test [3] in a line: small molecules captured by biotinylated probe aFGF2 – biochemical, small-molecule microarray, fluorescence 635/667, stem cell growth factor project, primary screen (AID 1067).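 Note: measures binding of biotinylated aFGF2 protein to printed compounds on slides; z-score merges feature fluorescence and signal-to-noise across triplicate slides.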 As to conditions: higher = more signal.
Test [4] is described as follows: small molecules captured by biotinylated probe aFGF10 – biochemical, small-molecule microarray, fluorescence 635/667, stem cell growth factor project, primary screen (AID 1071).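 Note: score merges 667 nm spot intensity and signal to noise from triplicate slides.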 Conditions: higher = more signal.
The target in test [5] is Neurogenic locus notch homolog protein 2 (Homo sapiens) (UniProt Q04721). Kind of test: small molecules binding Notch2 protein – biochemical, small-molecule microarray, 635 nm fluorescence, stem cell growth factors, primary screen (AID 1073). Conditions: higher = more signal.
Test [6] concerns the target Pro-neuregulin-1, membrane-bound isoform (Homo sapiens) (UniProt Q02297). Kind of test: small molecules binding neuregulin-1 protein – biochemical, small-molecule microarray, fluorescence 635/667, psychiatric disease protein project, primary screen (AID 1075).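 Note: score combines 667 nm spot fluorescence with signal to noise.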 As to conditions: NRG1 binding, 635 nm fluorescence, higher = more signal.
The test system of test [7] is Neuregulin-1 EGF-like domain. Kind of test: small molecules binding NRG1 EGF domain – biochemical, small-molecule microarray, 635 nm fluorescence, primary screen (AID 1081).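 Note: binding of the protein to compounds printed on small-molecule microarray slides.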 As to conditions: higher = more signal.
The nature of test [8]: FRG1 expression reporter modulators in myotubes – cell-based, C2C12 myotubes, firefly/Renilla luciferase, luminescence, FRG1 inhibition for FSHD, primary screen (AID 1084). As to conditions: FRG1 promoter luciferase, higher = more signal, called active from +8 up or from −8 down.
Test [9] is described as follows: small molecules captured by biotinylated probe aFST – biochemical, small-molecule microarray, fluorescence 635/667, stem cell growth factor project, primary screen (AID 1086).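 Note: score merges 667 nm fluorescence with signal-to-noise of each printed compound spot.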 Conditions: higher = more signal.
Test [10] in a line: binders of probe aHhip on microarray, primary screen, stem cell growth factor project, biochemical, small-molecule microarray, fluorescence 635/667 (AID 1087).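 Note: score merges spot fluorescence at 667nm with spot signal to noise ratio.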 Conditions: higher = more signal.
Test [11] relates to PRMT1 (protein arginine N-methyltransferase 1). Kind of test: small molecules binding arginine methyltransferase PRMT1 – biochemical, small-molecule microarray, 635 nm fluorescence, primary screen (AID 1088).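 Note: binding of Prmt1 protein to compounds spotted on small-molecule microarray slides.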 Conditions: higher = more signal.
The nature of test [12]: growth effects on S. cerevisiae YJM789 – YJM789 clinical isolate, OD600, 24 h, basal, primary screen (AID 1089).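 Note: growth of clinical yeast isolate S. cerevisiae YJM 789 seeded 1000 cells per well; test concentration not given here.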 Conditions: higher = more signal, called active from +8 up or from −8 down.
The nature of test [13]: S. pombe growth modifiers, basal conditions – strain 972, OD600, 24 h, no modulator, primary screen (AID 1090).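 Note: basal condition with compound alone and no growth modifier present; test concentration not given here.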 Conditions: S. pombe 972 growth, higher = more signal, called active from +8 up or from −8 down.
Test [14] in a line: budding yeast growth modifiers under rapamycin – strain BY4716, OD600, 96 h, primary screen (AID 1091). Note: test concentration not given here. Conditions: S. cerevisiae BY4716 + rapamycin, higher = more signal, called active from +8 up or from −8 down.
Test [15] has as its target Torsin-1A-interacting protein 2 (Homo sapiens) (UniProt Q8NFQ8). Kind of test: small molecules binding lysate-expressed LULL1 – cell lysate, human LULL1 lysate, 635/667 nm fluorescence, primary screen (AID 1092).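 Note: probe is lysate of COS7 cells overexpressing human LULL1; score merges per-feature 667 nm fluorescence with signal-to-noise.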 As to conditions: small-molecule microarray, hLULL1 lysate binding, 635 nm fluorescence; higher = more signal.
Test [16] is described as follows: optical density change of DRC41 E. coli – strain DRC41, OD650, 24 h, E. coli filamentation project, primary screen (AID 1093).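 Note: MC1000 strain lacking acrAB efflux and sulA so SOS filamentation is blocked; test concentration not given here.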 As to conditions: E. coli DRC41 growth, higher = more signal, called active from +8 up or from −8 down.
A short description of test [17]: probe aLefty2 binding to arrayed compounds – biochemical, biotinylated probe, 635/667 nm fluorescence, primary screen (AID 1094).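 Note: score merges spot fluorescence near 667 nm with spot signal-to-noise ratio.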 As to conditions: small-molecule microarray, higher = more signal.
Test [18] concerns Noggin (protein binding on small-molecule microarray). Kind of test: small molecules binding Noggin protein – biochemical, 635/667 nm fluorescence, primary screen (AID 1095).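 Note: score merges 667 nm feature fluorescence with signal to noise over triplicate slides.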 As to conditions: 635 nm fluorescence, higher = more signal.
Test [19] addresses Neurogenic locus notch homolog protein 3 (Homo sapiens) (UniProt Q9UM47). Kind of test: small molecules binding NOTCH3 protein – biochemical, 635/667 nm fluorescence, primary screen (AID 1096). As to conditions: small-molecule microarray, 635 nm fluorescence, higher = more signal.
The nature of test [20]: probe aEGFR binding to arrayed compounds – biochemical, biotinylated probe, 635/667 nm fluorescence, primary screen (AID 1097).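 Note: probe is a biotinylated anti-EGFR antibody binding compounds printed on slides; score combines fluorescence near 667 nm and signal to noise of each spot.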 Conditions: small-molecule microarray, higher = more signal.

Active and inactive are the calls of the source.

Neurogenic locus notch homolog protein 3 (Homo sapiens), sequence (Q9UM47 whole entry, looked up): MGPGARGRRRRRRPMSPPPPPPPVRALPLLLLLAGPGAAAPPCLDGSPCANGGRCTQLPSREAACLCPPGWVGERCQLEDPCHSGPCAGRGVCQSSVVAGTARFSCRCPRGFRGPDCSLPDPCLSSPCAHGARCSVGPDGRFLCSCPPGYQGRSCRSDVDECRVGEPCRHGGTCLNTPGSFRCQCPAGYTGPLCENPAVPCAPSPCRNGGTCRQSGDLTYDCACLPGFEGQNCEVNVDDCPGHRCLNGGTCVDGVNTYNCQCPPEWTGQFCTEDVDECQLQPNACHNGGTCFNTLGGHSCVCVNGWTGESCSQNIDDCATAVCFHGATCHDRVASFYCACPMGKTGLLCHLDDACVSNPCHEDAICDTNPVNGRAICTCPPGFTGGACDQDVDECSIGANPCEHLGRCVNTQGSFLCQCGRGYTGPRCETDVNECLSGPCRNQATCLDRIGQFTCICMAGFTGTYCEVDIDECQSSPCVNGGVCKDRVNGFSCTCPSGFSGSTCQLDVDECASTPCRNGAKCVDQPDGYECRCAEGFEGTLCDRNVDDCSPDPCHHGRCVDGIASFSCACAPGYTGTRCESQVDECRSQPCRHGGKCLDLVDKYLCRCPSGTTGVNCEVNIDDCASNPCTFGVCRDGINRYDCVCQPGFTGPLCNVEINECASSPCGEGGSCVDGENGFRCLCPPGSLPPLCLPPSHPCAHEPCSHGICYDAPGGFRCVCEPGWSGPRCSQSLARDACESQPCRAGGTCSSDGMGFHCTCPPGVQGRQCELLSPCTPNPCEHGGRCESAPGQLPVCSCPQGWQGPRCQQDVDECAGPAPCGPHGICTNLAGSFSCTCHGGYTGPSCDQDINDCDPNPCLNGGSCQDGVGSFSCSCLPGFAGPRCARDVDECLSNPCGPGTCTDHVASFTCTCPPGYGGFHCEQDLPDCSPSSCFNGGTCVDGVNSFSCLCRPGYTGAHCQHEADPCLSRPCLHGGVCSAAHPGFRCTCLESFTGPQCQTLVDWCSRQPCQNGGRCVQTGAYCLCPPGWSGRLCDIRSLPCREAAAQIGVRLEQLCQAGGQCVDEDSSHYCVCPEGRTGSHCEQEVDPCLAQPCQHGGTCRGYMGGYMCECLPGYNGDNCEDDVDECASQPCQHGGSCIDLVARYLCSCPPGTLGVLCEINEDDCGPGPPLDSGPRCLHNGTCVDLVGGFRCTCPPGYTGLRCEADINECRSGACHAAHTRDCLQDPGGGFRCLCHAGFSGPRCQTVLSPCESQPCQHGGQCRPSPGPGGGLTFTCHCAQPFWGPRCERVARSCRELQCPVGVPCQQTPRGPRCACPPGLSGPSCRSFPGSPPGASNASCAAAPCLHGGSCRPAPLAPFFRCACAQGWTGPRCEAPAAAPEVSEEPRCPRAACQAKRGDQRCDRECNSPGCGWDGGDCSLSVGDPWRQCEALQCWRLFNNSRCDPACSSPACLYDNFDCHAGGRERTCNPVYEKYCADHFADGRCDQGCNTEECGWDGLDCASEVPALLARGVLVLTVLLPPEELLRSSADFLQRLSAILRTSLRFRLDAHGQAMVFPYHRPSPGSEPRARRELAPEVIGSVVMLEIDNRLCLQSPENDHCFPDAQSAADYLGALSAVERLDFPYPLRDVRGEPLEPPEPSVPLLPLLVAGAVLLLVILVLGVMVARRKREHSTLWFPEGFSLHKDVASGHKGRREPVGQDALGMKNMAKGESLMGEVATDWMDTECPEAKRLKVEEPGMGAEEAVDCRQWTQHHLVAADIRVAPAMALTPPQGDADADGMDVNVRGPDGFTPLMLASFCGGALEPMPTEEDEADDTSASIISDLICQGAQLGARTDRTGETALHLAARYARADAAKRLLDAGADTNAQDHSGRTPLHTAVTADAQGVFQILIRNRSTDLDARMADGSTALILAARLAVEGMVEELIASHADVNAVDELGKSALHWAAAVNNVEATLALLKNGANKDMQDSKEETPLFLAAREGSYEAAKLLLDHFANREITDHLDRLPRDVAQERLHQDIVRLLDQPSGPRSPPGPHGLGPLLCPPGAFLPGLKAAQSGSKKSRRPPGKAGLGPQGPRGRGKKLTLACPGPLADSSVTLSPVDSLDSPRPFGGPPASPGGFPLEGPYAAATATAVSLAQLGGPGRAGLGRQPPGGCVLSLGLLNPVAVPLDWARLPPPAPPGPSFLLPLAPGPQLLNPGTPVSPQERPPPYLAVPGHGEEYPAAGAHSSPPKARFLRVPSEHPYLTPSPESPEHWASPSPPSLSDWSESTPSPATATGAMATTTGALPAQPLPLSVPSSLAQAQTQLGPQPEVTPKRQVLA
Torsin-1A-interacting protein 2 (Homo sapiens), sequence (Q8NFQ8 whole entry, looked up): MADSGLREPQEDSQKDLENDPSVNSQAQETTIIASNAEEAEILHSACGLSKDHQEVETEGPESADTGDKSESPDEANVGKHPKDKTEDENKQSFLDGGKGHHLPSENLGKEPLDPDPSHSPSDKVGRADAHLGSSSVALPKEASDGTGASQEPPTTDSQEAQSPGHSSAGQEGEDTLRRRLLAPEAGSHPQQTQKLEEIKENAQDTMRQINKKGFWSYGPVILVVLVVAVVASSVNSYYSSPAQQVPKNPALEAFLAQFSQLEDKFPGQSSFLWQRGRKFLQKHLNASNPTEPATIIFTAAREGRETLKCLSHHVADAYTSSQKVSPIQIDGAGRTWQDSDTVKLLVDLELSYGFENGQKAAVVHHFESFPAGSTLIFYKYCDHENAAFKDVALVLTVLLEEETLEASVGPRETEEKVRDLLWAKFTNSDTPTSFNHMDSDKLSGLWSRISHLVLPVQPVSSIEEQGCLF
Pro-neuregulin-1, membrane-bound isoform (Homo sapiens), sequence (Q02297 whole entry, looked up, the tested form may be a part, canonical isoform): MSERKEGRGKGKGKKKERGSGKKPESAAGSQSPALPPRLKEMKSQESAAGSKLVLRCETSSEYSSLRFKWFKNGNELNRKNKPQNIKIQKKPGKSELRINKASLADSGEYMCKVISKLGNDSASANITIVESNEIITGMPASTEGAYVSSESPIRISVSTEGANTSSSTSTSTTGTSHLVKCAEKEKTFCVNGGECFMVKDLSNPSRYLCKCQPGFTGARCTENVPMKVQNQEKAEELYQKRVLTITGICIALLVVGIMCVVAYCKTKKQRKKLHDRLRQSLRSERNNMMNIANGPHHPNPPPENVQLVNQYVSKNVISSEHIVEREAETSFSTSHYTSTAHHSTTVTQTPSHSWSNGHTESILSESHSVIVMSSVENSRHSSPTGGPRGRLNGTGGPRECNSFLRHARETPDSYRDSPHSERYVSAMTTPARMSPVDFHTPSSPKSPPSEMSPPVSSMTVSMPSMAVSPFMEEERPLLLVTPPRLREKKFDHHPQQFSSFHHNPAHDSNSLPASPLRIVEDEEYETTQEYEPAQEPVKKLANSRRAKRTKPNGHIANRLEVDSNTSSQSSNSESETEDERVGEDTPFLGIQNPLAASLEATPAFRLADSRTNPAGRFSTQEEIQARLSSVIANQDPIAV

In the case of `COc1ccc([Si](C)(C)[C@H]2[C@H](CC(=O)N3Cc4ccccc4C[C@H]3CO)O[C@@]3(C(=O)N(c4ccccc4)c4ccccc43)[C@@H]2C)cc1`, the composite z-score in test [1] was determined as 0.0545; in [2] it was 1.37; in test [3], 0.0568; in test [4], 0.748; in [5], 0.584; in [6] it was 1.16. Moreover, the composite z-score in [7] is 1.16; in test [9], 0.381; in test [10] it was 0.21; in test [11], 1.53; in test [15] it was 1.47; in [17], -0.0088. Besides, the composite z-score in test [18] came out at 1.85; in [19] it was 1.09; in test [20], 0.0059. In addition, the z-score in test [8] is -2.31 (inactive); in test [12], -2.39 (inactive); in test [13], -1.61 (inactive); in test [14] it was -0.776 (inactive); in test [16] it was 1.65 (inactive).
For `CC(C)(C)OC(=O)CC[C@]1(C(=O)NCC(O)CO)N=C(c2ccc(OCCCO)cc2)O[C@H]1c1ccccc1N=[N+]=[N-]` (stereo not given in full), the composite z-score in [1] amounted to 0.929; in [2], 1.34; in test [3], 0.171; in test [4], 0.53; in test [5], 1.02; in [6] it was 1.58. In addition, the composite z-score in [7] was 1.17; in test [9], 0.967; in test [10] it was -0.189; in [11], 0.98; in [15], 3.62; in test [17], 0.595. In addition, the composite z-score in test [18] came out at 0.187; in test [19], 0.398; in test [20] it was 0.0506. Further, the z-score in test [8] was 3.99 (inactive); in test [12], -0.652 (inactive); in test [13] it was -0.0793 (inactive); in [14], -0.517 (inactive); in test [16] it was 0.821 (inactive).
In the case of `CC(C)=CCCC=C(C)C(O)C1C=CC2C(=O)N(c3ccccc3)C(=O)C2N1Nc1ccc(C#N)cc1` (stereo not given), the composite z-score was 0.314 in test [1]; 0.146 in test [2]; 0.126 in test [3]; 0.178 in test [4]; 1.51 in [5]; 1.93 in test [6]. The composite z-score is 1.23 in test [7]; 0.257 in test [9]; -0.382 in [10]; 1.38 in test [11]; 3.3 in test [15]; -0.152 in [17]. In addition, the composite z-score in test [18] is 0.0542; in test [19] it was 1.01; in test [20] it was -0.0828. Further, the z-score in test [8] is -1.36 (inactive); in test [12] it was -1.67 (inactive); in [13], 0.0768 (inactive); in [14], 2.31 (inactive); in [16] it was -1.24 (inactive).
Regarding `COC(=O)[C@]1(Cc2ccccc2)N=C(c2ccc(OCCCO)cc2)O[C@@H]1c1ccccc1CN=[N+]=[N-]`, the composite z-score is 0.278 in [1]; -0.235 in test [2]; -0.0266 in [3]; -0.214 in test [4]; 0.582 in [5]; 0.718 in test [6]. Moreover, the composite z-score is 1.29 in test [7]; 0.693 in [9]; -0.134 in test [10]; 1.56 in test [11]; 2.34 in test [15]; 0.0647 in test [17]. Besides, the composite z-score in [18] is 0.615; in test [19], 0.399; in test [20], -0.0967. Besides, the z-score is 1.48 (inactive) in test [8]; 0.738 (inactive) in test [12]; 0.237 (inactive) in [13]; 34.8 (active) in test [14]; -0.156 (inactive) in test [16].
On to `C=C(/C(=C/C[C@@H](OC(C)=O)c1cccc(OCCO)c1)c1cnc2ccccc2c1)C(C)C`, for which the composite z-score was -0.121 in [1]; 0.197 in test [2]; -0.0242 in test [3]; 0.76 in test [4]; 0.693 in test [5]; 0.41 in [6]. Moreover, the composite z-score in [7] was 1.08; in test [9], 0.0752; in test [10] it was -0.0645; in [11], 1.55; in test [15], 0.77; in test [17], -0.207. The composite z-score in test [18] was 2.09; in test [19], 0.801; in [20], -0.139. Moreover, the z-score in [8] is 2 (inactive); in [12], 0.0631 (inactive); in [13], -0.396 (inactive); in [14] it was -0.28 (inactive); in test [16] it was 0.974 (inactive).
